In PubChem BioAssay (NCATS):
Inconclusive results are not listed. The source made the active and inactive calls. Calls come from the whole dose curve; as a rule, active = well fitted inhibition curve with a large enough effect; inconclusive = small, poorly fitted or top-dose-only effect; inactive = flat fitted curve, though single readings scatter.

Key:
[1] = qHTS profiling for inhibitors of Plasmodium falciparum proliferation (AID 504749);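 note: 0% = DMSO vehicle and full inhibition = artemisinin control; nearly all actives have a fitted effect of over 60% in size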; details: P. falciparum in erythrocytes, SYBR Green DNA, 72 h, at 28.7 µM (top of the series)
Procedure, shortened: (§1)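 Fluorescence of SYBR Green-bound parasite DNA, read at 485/535 nm, served as the growth measure. Infected erythrocytes were cultured with compound 72 h; artemisinin (0.29 uM) and DMSO wells defined the normalization range.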

3D7 = experiment: as above; details: P. falciparum in erythrocytes, SYBR Green DNA, 72 h; series mostly up to 28.7 µM
Procedure, shortened: as §1

7G8 = experiment: as above; details: P. falciparum in erythrocytes, SYBR Green DNA, 72 h; series mostly up to 28.7 µM
Procedure, shortened: as §1

AA1029 = experiment: as above; details: P. falciparum in erythrocytes, SYBR Green DNA, 72 h; series mostly up to 28.7 µM
Procedure, shortened: as §1

AS120 = experiment: as above; details: P. falciparum in erythrocytes, SYBR Green DNA, 72 h; series mostly up to 28.7 µM
Procedure, shortened: as §1

ATS189 = experiment: as above; details: P. falciparum in erythrocytes, SYBR Green DNA, 72 h; series mostly up to 28.7 µM
Procedure, shortened: as §1

O=[N+]([O-])c1ccccc1
inactive: activity, negative = inhibition ([1]; parasite line A) -4.98% | activity, negative = inhibition ([1]; parasite line B) 4.83% | Potency (3D7) | Potency (7G8) | Potency (AA1029) | Potency (AS120) | Potency (ATS189)

CCCN1CCCC2Cc3[nH]ncc3CC21 (configuration not stated)
inactive: activity, negative = inhibition ([1]; parasite line A) 7.25% | activity, negative = inhibition ([1]; parasite line B) 13.9% | Potency (3D7) | Potency (7G8) | Potency (AA1029) | Potency (AS120) | Potency (ATS189)

COC([CH2][Hg])CNC(=O)c1ccccc1OCC(=O)O (configuration not stated)
inactive: activity, negative = inhibition ([1]; parasite line A) 6.16% | activity, negative = inhibition ([1]; parasite line B) 2.49% | Potency (3D7) | Potency (7G8) | Potency (AA1029) | Potency (AS120) | Potency (ATS189)

CCC1(CC)C(=O)NC(=O)N(C)C1=O
inactive: activity, negative = inhibition ([1]; parasite line A) 7.69% | activity, negative = inhibition ([1]; parasite line B) -5% | Potency (3D7) | Potency (7G8) | Potency (AA1029) | Potency (AS120) | Potency (ATS189)

ClC1C(Cl)C(Cl)C(Cl)C(Cl)C1Cl (configuration not stated)
inactive: activity, negative = inhibition ([1]; parasite line A) 10.1% | activity, negative = inhibition ([1]; parasite line B) 13.2% | Potency (3D7) | Potency (7G8) | Potency (AA1029) | Potency (AS120) | Potency (ATS189)

CNC(=O)OCC[N+](C)(C)C
inactive: activity, negative = inhibition ([1]; parasite line A) 18.2% | activity, negative = inhibition ([1]; parasite line B) 8.99% | Potency (3D7) | Potency (7G8) | Potency (AA1029) | Potency (AS120) | Potency (ATS189)
